# Compound activity from PubChem.
# GPT2 inhibitor: blocks human glutamate pyruvate transaminase 2; Q8TD30; Recombinant GPT2, coupled pyruvate oxidase/HRP Amplex Red fluorescence; Potency, µM (doses to about 57.7 µM), for the others: at the top dose activity change, negative = inhibition, hits mostly inhibitors; hit rate 0.25% among 100,000; AID 1671188; further: nearly all actives have a fitted effect of over 60% in size
# Target sequence (Q8TD30 whole entry, looked up): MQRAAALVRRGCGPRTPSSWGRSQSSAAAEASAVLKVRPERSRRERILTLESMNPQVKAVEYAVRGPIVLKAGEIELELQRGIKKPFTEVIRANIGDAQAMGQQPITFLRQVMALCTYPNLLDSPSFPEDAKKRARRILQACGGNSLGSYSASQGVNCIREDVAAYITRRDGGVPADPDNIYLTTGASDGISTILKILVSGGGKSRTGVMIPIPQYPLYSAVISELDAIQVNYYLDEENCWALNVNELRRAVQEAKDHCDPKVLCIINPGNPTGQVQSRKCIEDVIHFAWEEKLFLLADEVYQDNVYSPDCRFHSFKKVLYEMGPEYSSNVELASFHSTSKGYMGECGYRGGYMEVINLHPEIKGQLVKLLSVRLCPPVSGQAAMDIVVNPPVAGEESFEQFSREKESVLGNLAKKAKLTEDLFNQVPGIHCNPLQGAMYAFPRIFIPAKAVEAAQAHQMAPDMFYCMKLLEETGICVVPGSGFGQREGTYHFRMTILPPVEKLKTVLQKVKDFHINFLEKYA
#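 Recombinant GPT2 (10ng/uL) with 250uM a-KG and 2mM L-alanine, 30 min at room temperature, in HEPES pH 7.5 buffer. Pyruvate detected by pyruvate oxidase/HRP/Amplex Red fluorescence after 30 min in the dark; AOA (50uM) as positive control.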
# 3T3 cytotox: kills NIH 3T3 cells | Potency, µM (titrated, usually from 96.7 µM), for the others: at the highest dose activity change, negative = cytotoxicity, hits mostly inhibitors | AID 1345082 | hit rate 4.3% among 94,000 | NIH 3T3 viability, CellTiter-Glo ATP luminescence, 48-72 h; further: nearly all actives have a fitted effect of over 55% in size
#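 Viability of NIH 3T3 cells after 48 or 72 hr compound treatment at 37 °C was assessed by CellTiter-Glo, with luminescence imaged following a 10 min room-temperature step.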
# NPR1 antag: blocks ANP-stimulated signaling of human Npr1 receptor. Potency, µM (series often up to 46.3 µM), for the others: at the highest dose activity change, negative = inhibition, most hits filed as inhibitors. AID 1347048. hit rate 1.6% among 76,000. HEK293 hNpr1 GloSensor cGMP, ANP-stimulated luminescence; calls by dose curve; further: nearly all actives have a fitted effect of over 60% in size
#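 Compound pre-incubated 30 min at room temperature on GloSensor-loaded HEK293 cells stably carrying hNpr1 and the pGS-40F cGMP biosensor. Stimulation uses hNppA at 0.1 nM final; luminescence is taken at baseline and 20 min post-agonist.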
# HEK293 tox: kills HEK 293 cells. HEK 293 viability, ATP luminescence (CellTiter-Glo), 48-72 h. Potency, µM (doses to about 115 µM), without a hit: at the top dose activity change, negative = cytotoxicity, usual class: inhibitors. hit rate 6.6% among 94,000. AID 1345083; further: nearly all actives have a fitted effect of over 60% in size
#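 HEK 293 cells seeded at 250 cells/well were exposed to compound for 48 or 72 hr at 37 degree Celsius. Viability taken as ATP content by CellTiter-Glo luminescence.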
# FLuc inh: inhibitors of firefly (Photinus pyralis) luciferase | P08659 | purified P. pyralis luciferase, luminescence, biochemical | Potency, µM (titrated, usually from 115 µM), usual class: inhibitors | hit rate 2.5% among 76,000 | AID 1347043; further: nearly all actives have a fitted effect of over 65% in size
#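 Luminescence read by CCD imager after adding enzyme (10nM final) to wells holding compound, titrated in qHTS. Substrates 10uM each D-luciferin and ATP; buffer 50mM Tris acetate pH 7.5, 10mM Mg acetate, Tween-20, BSA.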
# Starred values were filed as active, the others as inactive; i = inactive; ? = inconclusive; . = not tested or not shown; ! = a repeat was not active; [ ] = another dose, or the depositor's remark. The list is not random: actives were taken first. Their share in the collection is about 10%. Unless noted, the call rests on the fitted dose curve; in most records, active means well fitted curve in the direction sought with a large enough effect; inconclusive means small, poorly fitted or top-dose-only effect, or another doubt; inactive means no such curve, though single readings can be large; an effect the other way counts as inactive or inconclusive. On the % scale 0 is the no-effect control and ±100 the full control effect; potency means the concentration at half of the fitted maximal effect.
SMILES,GPT2 inhibitor,3T3 cytotox,NPR1 antag,HEK293 tox,FLuc inh
CC1(CNc2ccccc2)COc2ccc(C(=O)NCCc3ccccn3)cc2N1 (stereo not given),-1%[88.5 µM],?,-2%[70.6 µM],100µM*,i
COc1ccccc1-c1cnc2n[nH]c(-c3ccccc3)c2n1,-19%[88.5 µM],79µM*,-17%[70.6 µM],?,i
CCCN1CCC2(CCN(C(=O)c3ccccc3C)CC2)Oc2ccccc21,3%,?,26%,?,i
Cc1ccccc1Oc1ncccc1CNC(=O)c1ccc2c(c1)OCO2,i[11.5 µM],?,-2%,-11%,i
Cc1ccc(NC(=O)c2ccc(Cn3ccn4nc5c(c4c3=O)CCCC5)cc2)cc1C,0%,-22%,-16%,?,?
C[C@H]1CCCN1C(=O)c1nnc(CNc2ccccc2Cl)n1-c1ccccc1,1%[88.5 µM],100µM*,-29%[70.6 µM],?,i
CC(=O)NCCCC(=O)N1C2CCC1CN(c1ccc(C(F)(F)F)cc1)C2,i,?,.,-29%,.
CCc1ccc(CNC(=O)C2(c3ccc(NC(=O)C(C)C)cc3)CCC2)cc1,-20%,-12%,-6%,?,i
Cc1noc(C)c1CC(=O)N1CCCCCCNC(=O)[C@@H]2CCCC[C@@H]21,0%,-15%,1%,i,i
Cc1ccc(-c2ncc(C(=O)Nc3ccccc3)c(-c3ccncc3)n2)cc1,?,-4%,-8%,?,i
OC1CC(c2cc(NCCOc3ccccc3)ncn2)C1 (stereo not given),-4%,?,?,?,?
COc1cc(CN2C[C@@H](F)[C@@H](OCc3nc4ccc(F)cc4[nH]3)C2)cc(OC)c1OC,i,-12%[138 µM],1%[70.6 µM],-16%[172 µM],i
CC(=O)NCCCC(=O)N1CCC2(CC1)CN(C(=O)NC(C)C)CCO2,1%,-32%,.,-23%,.
CN(C)C(=O)N[C@@H]1CN[C@H](CO)C1,i,-1%,-17%,-20%,i
COc1ccc(Nc2ccnc(N3CCCC(C(=O)NCc4ccccc4Cl)C3)n2)cc1 (stereo not given),i,35µM*,.,35µM*,.
O=[S+]1([O-])NC2(CCN(Cc3ccccc3C(F)(F)F)C2)CNc2ccccc21 (stereo not given),?,?,-3%,40µM*,i
O=C(c1ccc(C(F)(F)F)cc1)N1CCC2(C1)C(=O)N(CCc1ccccc1)c1ccccc12 (stereo not given),2%,40µM*!,?,32µM*,i
CN1C[C@@H](NC(=O)c2ccccn2)C[C@H]1c1nc(-c2ccc(OC(F)(F)F)cc2)no1,-10%[88.5 µM],?,-25%[70.6 µM],79µM*,i
COCCNC(=O)C[C@@H]1c2nc(NC(=O)c3ccc(F)cc3)sc2C[C@@H]2[C@](C)(CO)[C@H](O)CC[C@]21C,i,-8%,1%,1%,i
CCOC(=O)[C@H]1C[C@]2(CCCCN(CCO)C2=O)N(C(=O)CC(C)(C)C)[C@H]1c1ccco1,.,?,.,-16%,.
CC(C)C(=O)N1CCc2c(n(Cc3ccccc3)n(-c3ccccc3)c2=O)C1,-12%[88.5 µM],22µM*,-3%[70.6 µM],4%[172 µM],i
COc1cccc(C(=O)NCCn2ccn3nc(-c4ccc(C)c(C)c4)cc3c2=O)c1,i,-9%,-19%,-20%,?
COc1cc(CNC(=O)c2cc(-c3cccc(N(C)C)c3)cc3ncn(C)c23)ccn1,i,?,4%[70.6 µM],71µM*,?
O=C(c1ccccc1OC1CN(Cc2ccc(F)c(F)c2)C1)N1CCOCC1,2%,-16%,0%,?,i
CC(C)OCCCNC(=O)C1CC(=O)N(c2n[nH]c3cccc(F)c23)C1 (stereo not given),0%,-7%,3%,-22%,i
SMILES,GPT2 inhibitor,3T3 cytotox,NPR1 antag,HEK293 tox,FLuc inh
CC(Cc1cccnc1)Nc1cc(-c2ccccc2F)nc2ccnn12 (stereo not given),i,?,4%,79µM*,i
O=C(Cc1ccc(F)cc1)N1CCCN(CCc2ccccc2)c2ccccc21,i,35µM*,.,?,.
COCc1cccc(-c2ccc3ncn(-c4ccc(F)cc4F)c(=O)c3n2)c1,i,?,4%[70.6 µM],-23%[172 µM],i
CC(O)CN1CCC(=O)N(C2CCCC2)Cc2ccccc21 (stereo not given),.,?,.,-29%,.
COc1ccc(-c2[nH]nc3ncc(-c4ccccc4F)nc23)c(C)c1,1%[88.5 µM],50µM*,-13%[70.6 µM],63µM*,i
Cc1cnc(CC2CCN(C(=O)C(C)c3ccccc3)CC2)n1Cc1ccc(F)cc1 (stereo not given),-13%,?,-3%,35µM*,i
O=C(NC1CCCN(c2cc(-c3ccccc3)[nH]n2)C1)c1ccc(C(F)(F)F)cc1 (stereo not given),-13%,?,-7%,?,i
CSc1ccc(-c2cccc(CN3CCC(NC(=O)c4ccc(Cl)cc4)CC3)c2)cc1,.,-13%,.,-10%,.
COc1cccc(NC(=O)c2ccnc(-c3nnc4ccc(N(C)C)nn34)c2)c1,4%[88.5 µM],32µM*,-1%[70.6 µM],?,i
O=c1[nH]c(C2CCCN(Cc3cccc(-c4ccsc4)c3)C2)nc2ccc(F)cc12 (stereo not given),i,28µM*!,-21%,22µM*,i
O=C(NCc1ccccc1)C1CCCN(c2ccnc3ccnn23)C1 (stereo not given),2%[88.5 µM],?,.,100µM*,.
O=C(C1CCN(Cc2ccccc2-c2ccccc2F)CC1)N1CCOCC1,5%,-22%,.,-23%,.
O=C(c1ccccc1OCC1CCCN(Cc2c[nH]c3ccccc23)C1)N1CCCCC1 (stereo not given),-1%,?,.,50µM*,.
CN(C)c1cccc(C(=O)Nc2ncc(-c3cnn(C)c3)c3c2OCC3)c1,1%[88.5 µM],?,6%[70.6 µM],-27%[172 µM],?
COC(=O)Nc1nc2ccc(C(=O)c3ccccc3)cc2[nH]1,2%,.,.,.,.
O=C1NC(=NC2CCCCC2)C2(CCN(Cc3cccnc3)C2)N1c1cc(F)cc(F)c1 (stereo not given),-14%,35µM*,.,-11%,.
CCS[C@H]1CCN2C(=O)c3cc(-c4ccc(F)cc4F)ccc3NC(=O)[C@H]12,-4%[88.5 µM],?,?,56µM*,i
CCCCCc1ccc(/C=C/C(=O)Nc2cc(Cl)ccc2C(=O)O)cc1,i,.,.,.,.
COCCNC(=O)C1CCCN1Cc1cccc(-c2ccc(C)c(Cl)c2)c1 (stereo not given),.,35µM*,.,40µM*,.
CC(C)NC(=O)NCCNC(=O)c1ccc(-c2cccc(C(F)(F)F)c2)cc1,.,?,.,-26%,.
COc1ncc(-c2cc(C(=O)NCc3cccnc3)c3c(c2)N(C)CCO3)cn1,i,45µM*,-6%[70.6 µM],-12%[172 µM],i
